CYP2C19 inhib = blocks human cytochrome P450 2C19. CYP2C19 Supersomes, luciferin-H EGE luminescence, 30 min. 96,000 compounds, 21% hits. P33261. inhibition, % at 5 µM. AID 778;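 active = CYP2C19 inhibition above a set limit at 5 µM in the primary screen, cut at about 50% in these data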
Mac1 fbg enh = CD11b/CD18-fibrinogen binding enhancement; P05107+P11215; K562 CD11b/CD18 adhesion to fibrinogen, ATPlite luminescence; activation, % at 10 µM; 93,000 compounds, 0.07% hits;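 active = 10 µM primary screen giving 50% or more activity, confirmed by 40% or more on retest at that dose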
Target sequence (P05107 whole entry, looked up, other chains not shown): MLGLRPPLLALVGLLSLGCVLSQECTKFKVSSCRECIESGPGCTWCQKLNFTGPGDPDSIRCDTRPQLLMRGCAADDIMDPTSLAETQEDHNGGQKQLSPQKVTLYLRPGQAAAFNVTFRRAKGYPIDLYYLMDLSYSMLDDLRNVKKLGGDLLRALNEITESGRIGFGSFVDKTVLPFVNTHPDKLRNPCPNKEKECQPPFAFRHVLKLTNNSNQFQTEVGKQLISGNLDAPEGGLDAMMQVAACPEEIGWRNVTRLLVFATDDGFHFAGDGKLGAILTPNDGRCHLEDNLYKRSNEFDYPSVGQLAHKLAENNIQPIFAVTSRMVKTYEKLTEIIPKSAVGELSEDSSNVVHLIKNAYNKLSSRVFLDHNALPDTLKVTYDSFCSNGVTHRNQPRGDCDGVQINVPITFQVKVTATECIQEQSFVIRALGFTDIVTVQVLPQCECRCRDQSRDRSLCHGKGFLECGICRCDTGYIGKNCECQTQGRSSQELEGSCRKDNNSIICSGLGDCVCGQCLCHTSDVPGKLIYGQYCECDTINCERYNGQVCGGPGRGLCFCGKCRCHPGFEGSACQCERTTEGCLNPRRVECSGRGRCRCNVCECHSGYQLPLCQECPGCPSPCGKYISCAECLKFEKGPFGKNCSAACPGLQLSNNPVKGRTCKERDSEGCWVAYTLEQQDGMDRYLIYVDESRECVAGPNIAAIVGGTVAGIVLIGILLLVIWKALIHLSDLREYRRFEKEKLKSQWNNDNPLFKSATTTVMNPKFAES
CYP2C9 activ = CYP2C9 (human) activation; P11712; recombinant CYP2C9, luciferin-H conversion, luminescence; hits give high values; factor 1 = untreated enzyme, 0 = blocked; activation factor at 5 µM; 96,000 compounds, 1.4% hits; AID 1024;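 active = activation factor of 2 or more for CYP2C9 at a 5 µM dose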
CYP2C19 activ = cytochrome P450 2C19 (human) activation. P33261. recombinant CYP2C19, luciferin-H EGE luminescence; hits give high values; 0 = fully inhibited enzyme, 1 = untreated enzyme. activation factor at 5 µM. 96,000 tested, under 10 active;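 active = activation factor of at least 2 at 5 µM in the primary screen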
CD11b adhes inh = blocks human CD11b/CD18 adhesion to fibrinogen; P05107+P11215; K562 CD11b/CD18 adhesion to fibrinogen, ATPlite luminescence; Mn2+ added to activate the integrin; inhibition, % at 10 µM; 93,000 compounds, 0.54% hits; AID 1497;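 active = primary inhibition of 50% or more at 10 µM, then 40% or more on retest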
CYP2C9 inh = human CYP2C9 inhibition. P11712. CYP2C9 Supersomes, luciferin-H conversion, luminescence. inhibition, % at 5 µM. 96,000 compounds, 20% hits. AID 777;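 active = blocking of liver enzyme CYP2C9 beyond about 50% at 5 µM, limit read from the data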
Large screens that a line does not name were inactive. Rows were chosen to be rich in hits. Some 28% of all compounds tested hit in one or more screens of this group.

COc1ccc2nc(NC(=O)C3COc4ccccc4O3)sc2c1 (stereo not drawn)	CYP2C19 inhib 57
CCOC(=O)c1[nH]c(C)c(CN(CCc2ccccc2)S(C)(=O)=O)c1C	CYP2C9 inh 56
COc1cc(/C=N/Nc2ccc3ccccc3c2)ccc1OC(=O)c1ccco1	none (no result: CYP2C19 inhib, CYP2C9 activ, CYP2C19 activ, CYP2C9 inh)
CCCCC(=O)Nc1nnc(C)s1	none
O=C(C1=COCCO1)N1CCN(S(=O)(=O)c2cccc(Cl)c2Cl)CC1	none
Cc1ccc2c(COC(=O)c3n[nH]c4ccccc34)cc(=O)oc2c1	CYP2C9 inh 57
CCOC(=O)c1ccc(NC(=O)NC2CC3CCC(C2)N3Cc2nnnn2Cc2ccco2)cc1 (stereo not drawn)	none (no result: Mac1 fbg enh, CD11b adhes inh)
CSC1=C(C#N)C(c2ccccc2Cl)C2=C(CCCC2=O)N1 (stereo not drawn)	none
Cc1ccc(-n2c(C)nc3c(cnn3-c3ccc(C)c(C)c3)c2=O)cc1C	none
Cc1ccc(-c2cc(C(=O)Nc3cc(C)on3)c3ccccc3n2)c(C)c1	CYP2C9 inh 77
O=C(NCc1ccco1)C(c1cccnc1)N(C(=O)Cn1nnc2ccccc21)c1ccccc1 (stereo not drawn)	CYP2C19 inhib 51.2
Cc1cc(C(=O)N2CCN(C(c3ccccc3)c3ccccc3)CC2)on1	CYP2C19 inhib 69, CYP2C9 inh 77
CCCCN(CCCNC(=O)c1ccc2nc(N3CCOCC3)sc2c1)Cc1ccccc1	none
C=CCn1c(SCCC#N)nnc1-c1ccncc1	CYP2C19 inhib 55.3
O=C(COc1ccccc1)N1CCN(c2ccc([N+](=O)[O-])c(N3CCCCC3)c2)CC1	CYP2C19 inhib 64, CYP2C9 inh 79 (no result: Mac1 fbg enh, CD11b adhes inh)
CCN(CC)CC(=O)n1c2c(c3ccccc31)CCCC2	none
CCOC(=O)c1c(-c2ccc(C)cc2)csc1NC(=S)NC(=O)c1ccccc1	CYP2C9 inh 93.1
COc1ccc(C(=O)NCCn2ccc3ccccc32)c(OC)c1	CYP2C19 inhib 100
CS(=O)(=O)N(CC(=O)NCc1ccccc1)Cc1ccc(Cl)cc1	none
COC(=O)c1ccccc1NC(=O)CN1C(=O)c2ccccc2S1(=O)=O	none
Cc1cccc(N2CCN(C(=O)C(C)n3nc(C)n4c(cc5occc54)c3=O)CC2)c1C (stereo not drawn)	CYP2C9 inh 68
Cc1cc(=O)oc2cc(OCC(=O)N/N=C/c3ccccc3[N+](=O)[O-])ccc12	none (no result: CYP2C19 inhib, CYP2C9 activ, CYP2C19 activ, CYP2C9 inh)
Cc1cc2ccccc2nc1SCC(=O)N1CCCC1	none
COc1ccc(C(=O)NCc2ccccc2OC)c(OC)c1	CYP2C19 inhib 56, CYP2C9 activ 2.6
C=CCNS(=O)(=O)CC12CCC(CC1=O)C2(C)C (stereo not drawn)	none
C=CCN(Cc1cc(OC)ccc1OC)S(=O)(=O)N(C)C	CYP2C19 inhib 96, CYP2C9 inh 64
COCC(C)n1c(C)cc(C(=O)COC(=O)c2ccc(N3CCCC3=O)cc2)c1C (stereo not drawn)	none
CCCOc1ccc(CNC(=S)N/N=C/c2ccc([N+](=O)[O-])cc2)cc1	none
CCOC(=O)CC(=O)CSc1nc2sc(C)cc2c(=O)n1Cc1ccco1	none
CCc1ccc2oc(=O)cc(CN3CCN(c4ccc(F)cc4)CC3)c2c1	CYP2C19 inhib 51.6
Cn1c(SCC(=O)Nc2ccccc2-c2ccccc2)nnc1-c1ccco1	CYP2C19 inhib 60
CC1CCCCN1C(=O)CSc1nnc(CSc2ncccn2)n1C (stereo not drawn)	none
c1ccc(-c2noc(-c3ccco3)n2)nc1	CYP2C19 inhib 77.4
CCOc1cccc(C(=O)Nc2ccccc2OC(F)F)c1	CYP2C19 inhib 56
CC(C)CC(=O)NC(=S)Nc1ccccc1F	none
Cc1c(C#N)c2ncn(Cc3ccccn3)c(=O)c2n1-c1ccccc1	none (no result: Mac1 fbg enh, CD11b adhes inh)
CCOC(=O)c1c(N2C(=O)C3CC(C)=C(C)CC3C2=O)sc(C)c1C (stereo not drawn)	none
COc1ccc2c(c1OC)C(=O)N1N=C(c3ccc(O)cc3)CC21 (stereo not drawn)	CYP2C9 activ 2.4
CC(=O)C(C)Oc1cc(C)cc2oc(=O)c(C)c(C)c12 (stereo not drawn)	CYP2C9 inh 57
O=C(CN1C(=O)c2ccccc2S1(=O)=O)Nc1ccc(S(=O)(=O)N2CCCCCC2)cc1	CYP2C19 inhib 50, CYP2C9 inh 87
Cc1cc(Nc2nnnn2-c2ccccc2)n(-c2ccc(Cl)cc2)n1	CYP2C19 inhib 65
O=C(CN(Cc1ccc2c(c1)OCO2)C(=O)c1cnsn1)NC1CCCC1	CYP2C19 inhib 88
COc1cccc(/C=N/n2c(C)nc3ccccc32)c1OC	CYP2C9 inh 68 (no result: Mac1 fbg enh, CD11b adhes inh)
COc1ccc(Nc2ccc(C(=O)O)cc2[N+](=O)[O-])cc1	none (no result: CYP2C19 inhib, CYP2C9 activ, CYP2C19 activ, CYP2C9 inh)
Cc1occc1C(=O)N1CCN(c2ccc(Cl)c(Cl)c2)CC1	CYP2C19 inhib 98, CYP2C9 inh 83
O=C(CSc1nnnn1C1CCCC1)Nc1ccc2c(c1)OCO2	CYP2C9 inh 54.8
C=CCOC(=O)C1CC=CCC1C(=O)Oc1ccc(F)cc1F (stereo not drawn)	CYP2C19 inhib 86.3, CYP2C9 inh 69.3
Cc1cc(Nc2ccccc2Cl)n2nnnc2n1	none
Cc1ccc(CNc2nc3ccccc3s2)s1	CYP2C19 inhib 51
Cn1c(COc2ccccc2)nnc1SCC(=O)NCc1ccccc1	none
CCOC(=O)CCN(Cc1cccs1)S(=O)(=O)c1ccc(Cl)cc1	CYP2C19 inhib 68
COc1ccc(-c2nc(CSCC(=O)N3CCc4ccccc4C3)c(C)o2)cc1OC	none
CC(C)C[C@H](NC(=O)Nc1ccccc1F)C(=O)O	none
O=C(CSc1nnc(-c2ccco2)n1Cc1ccccc1)c1ccc(F)cc1	CYP2C19 inhib 96, CYP2C9 inh 92
COC(=O)c1ccc(C)c(NC(=S)NCc2ccc(Cl)cc2)c1	none (no result: CYP2C19 inhib, CYP2C9 activ, CYP2C19 activ, CYP2C9 inh)
O=C(NCCCN1CCOCC1)c1cccs1	none
COc1cccc(C2CC(c3ccc(F)cc3)Nc3nc(N)nn32)c1 (stereo not drawn)	none
CC(C)CCN1C(=O)c2ccc(C(=O)NCC3CCCO3)cc2C1=O (stereo not drawn)	CYP2C19 inhib 79.3, CYP2C9 inh 80.7
Cc1ccc(S(=O)(=O)/N=S(\C)CC2CC2(Cl)Cl)cc1 (stereo not drawn)	CYP2C19 inhib 58
COc1cc(NS(=O)(=O)c2ccc(NC(=S)NC(=O)c3cccs3)cc2)nc(OC)n1	none (no result: CYP2C19 inhib, CYP2C9 activ, CYP2C19 activ, CYP2C9 inh)
O=C(COC(=O)C1CC(=O)N(C2CCCCC2)C1)c1ccc(F)cc1 (stereo not drawn)	none
CCCCS(=O)CC(COCc1ccccc1)OC(=O)CSc1nc(C)cc(C)n1 (stereo not drawn)	none
C=CCn1nnnc1SCC(=O)Nc1cccc(OC)c1	none
COc1ccc(C2C(C#N)=C(N)N(c3sc4c(c3C#N)CCCC4)C3=C2C(=O)CC(C)(C)C3)cc1OC (stereo not drawn)	CYP2C19 inhib 62, CYP2C9 inh 86
COCc1nnc(NC(=O)CSc2ccccc2)s1	CYP2C19 inhib 67

From PubChem
